PubChem BioAssay

What was measured:
[1] = target: Tumor necrosis factor receptor superfamily member 10B (Homo sapiens) (UniProt O14763); experiment: viability loss of caspase-8 NB7 cells with TRAIL – with/without TRAIL, luminescence panel, confirmation (AID 651596); conditions: NB7 neuroblastoma + caspase-8, TRAIL sensitization, NB7 Caspase-8, with TRAIL, mean of runs, at 10 µM, stronger effect = higher value
[2] = as above; conditions: NB7 neuroblastoma + caspase-8, without TRAIL, NB7 Caspase-8, without TRAIL, mean of runs, at 10 µM

Sequence of Tumor necrosis factor receptor superfamily member 10B (Homo sapiens) (O14763 whole entry, looked up): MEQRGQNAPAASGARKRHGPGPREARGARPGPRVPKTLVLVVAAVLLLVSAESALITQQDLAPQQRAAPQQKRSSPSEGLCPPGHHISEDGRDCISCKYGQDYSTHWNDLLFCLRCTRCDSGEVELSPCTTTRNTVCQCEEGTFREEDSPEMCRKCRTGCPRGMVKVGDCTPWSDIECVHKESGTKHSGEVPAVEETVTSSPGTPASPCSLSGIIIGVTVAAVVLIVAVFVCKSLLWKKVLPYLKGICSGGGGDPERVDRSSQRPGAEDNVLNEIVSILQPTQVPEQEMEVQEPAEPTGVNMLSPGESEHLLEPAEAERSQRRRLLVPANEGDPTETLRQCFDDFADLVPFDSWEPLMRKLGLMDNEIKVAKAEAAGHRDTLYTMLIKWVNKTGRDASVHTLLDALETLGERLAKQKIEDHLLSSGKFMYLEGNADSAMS

Structure (SMILES) | activity [1] [%] | activity [2] [%]
COc1cccc(N2C(N)=NC(N)=NC2(C)C)c1 | 79.7 | 85
COCCCNc1ccn2nc(-c3ccccc3)cc2n1 | 50.1 | 35.5
CC(OC(=O)c1cc(O)c2ccccc2c1O)C(=O)Nc1ccc(C(N)=O)cc1 (stereo unspecified) | 49.5 | 49.2
O=C(CCl)N1CCN(S(=O)(=O)c2ccc3c(c2)CCC3)CC1 | 97.7 | 97.1
c1ccc2nc(-c3nc4ccccc4o3)ccc2c1 | 79.6 | 76
COc1ccc(-c2ccc(SC)nn2)cc1 | 88.9 | 90.2
O=[N+]([O-])c1ccc(/C=C/c2ccc3ccccc3n2)cc1 | 70.2 | 68.5
O=C(Oc1c(CN2CCOCC2)cc(Cl)c2cccnc12)c1ccccc1Br | 53.5 | 52.8
N/C(Cc1ccc(Cl)cc1)=N\OC(=O)c1ccc2ccccc2c1 | 98.5 | 95
COc1cccc(/C=N/Nc2nn3cnnc3c3ccccc23)c1 | 62 | 61.4
Cn1c(N)c(C(=O)COC(=O)c2cc(S(=O)(=O)N3CCOCC3)ccc2F)c(=O)n(C)c1=O | 90.6 | 93.8
CCCOc1ccc(-c2nc(N3CCN(C)CC3)c3ccccc3n2)cc1 | 71 | 67.7
CCCCCCCCCCCCCCCC[N+](C)(C)Cc1ccc(F)cc1 | 80.7 | 74.2
Cc1ccc(C(=O)OCn2ncc(Cl)c(Cl)c2=O)cc1 | 100 | 100
Clc1ccc(-c2nnc(-c3ccccc3)o2)c(Cl)c1 | 81.8 | 79
CN(C)c1ccc(/C=N/NC(=O)c2ccccn2)cc1 | 74.7 | 65.2
Fc1ccc(-c2cnn3c(-c4cccs4)ccnc23)cc1 | 61.2 | 59.4
Cc1nc2cc(-c3ccccc3)nn2c(N)c1-c1ccccc1 | 59 | 44.4
COc1cccc(/C=C/C(=O)Nc2ccc3c(c2)OCCO3)c1OC | 83.7 | 82
Cc1cccc(NC(=O)c2cc3ccccc3c(=O)o2)n1 | 60.3 | 68.3
Cc1cc(C)cc(N2C(N)=NC(N)=NC2c2ccccc2F)c1 (stereo unspecified) | 51.1 | 72.4
C=CCOc1cccc(/C=C/c2nc3ccccc3c(=O)[nH]2)c1 | 66.8 | 64.8

Structure (SMILES) | activity [1] [%] | activity [2] [%]
O=C(Nc1ccc2c(c1)nc1n2CCSC1)c1ccccc1 | 69.8 | 60
Cc1cc(C)cc(C(=O)O/N=C(\N)c2ccc(Br)cc2)c1 | 89.5 | 89.5
O=C(Nc1ccc2ccccc2c1)c1ccc(Cl)cc1Cl | 63.9 | 60.5
CCc1ccc([C@H]2[C@@H]3C(=O)C[C@@H]4C(=O)N(c5ccccc5)C(=O)[C@@H]4[C@@H]3CN2S(=O)(=O)c2ccc(C)cc2)cc1 | -4.35 | -7.2
Nc1nn2cc(-c3ccc(Br)cc3)nc2c2ccccc12 | 53.9 | 47.2
CN1/C(=C\C(=O)c2cccs2)Sc2ccccc21 | 63 | 61
CNC[C@H](CC1CCCCC1)NC[C@H](Cc1ccccc1)NCCC12CC3CC(CC(C3)C1)C2 | 98.5 | 99.4
CSc1ccc(/C=C/C(=O)c2c(O)cc(C)oc2=O)cc1 | 78.7 | 82.2
N/C(Cc1ccc(Cl)c(Cl)c1)=N\OC(=O)c1cccs1 | 49.6 | 39.5
CCN(CC)S(=O)(=O)c1cc(C(=O)OCC(=O)Nc2ccc(-c3nc4ccc(C)cc4s3)cc2)ccc1F | 73.7 | 74.2
CCOc1ccc(C(=O)Nc2nnc(NC(=S)Nc3ccccc3)s2)cc1 | 59.8 | 61.6
NC(Cc1ccc(C(F)(F)F)cc1)c1csc(NC(=O)Nc2ccccc2Cc2ccccc2)n1 (stereo unspecified) | 75 | 96.2
O=C(CSc1nnc(-c2csc3c2CCCC3)o1)Nc1ccccc1 | 76.4 | 76.5
C#Cc1ccc(NC(=O)C2(C)CCN2C(=O)c2ccccc2CCc2ccccc2)cc1 (stereo unspecified) | 91.2 | 95.9
COc1ccc(-c2nn(-c3ccccc3)cc2/C=N/NC(=O)c2ccc(Br)o2)cc1 | 79.5 | 32.3
Cc1ccccc1C(=O)O/N=C(\N)Cc1cccs1 | 98 | 96.6
Cc1ccc2nc(-c3ccc(NC(=O)CCN4C(=O)c5ccccc5C4=O)cc3)sc2c1 | 73.7 | 63.9
NC(=O)c1c(NC(=O)c2cc3ccccc3o2)sc2c1CCC2 | 56 | 42.8
N/C(CCS(=O)(=O)c1ccc(Cl)cc1)=N\OC(=O)c1ccccc1C(F)(F)F | 94.2 | 93.6
O=C(CSc1nnc(NC(=O)c2ccc(F)cc2)s1)NCc1ccco1 | 64.4 | 62.4
Cc1oc(-c2nc3ccccc3n2C)cc1C(=O)c1ccccc1 | 81.4 | 81
